Consider 99 molecules from PubChem BioAssay AID1850 (Southern Research Specialized Biocontainment Screening …, 2009).

Structures are written as SMILES. Values joined by “and” are separate entries in the source; they are usually repeats but may differ in a detail not shown here. Identical values can stand only once. The whole screen tested about 310,000 compounds, of which about 1,000 (0.32%) were called active. These entries were drawn from the full list. Measured potencies and affinities stand elsewhere. Unmarked numbers belong to inactive results. The rule behind the calls is not given here.

The nature of this assay: Inhibition of PhoP regulon, Salmonella typhi GFP reporter cells, confirmation, 4 h (AID 1850).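 Note: 0% = induced wells with vehicle and 100% = uninduced wells.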 The settings on record: Salmonella Typhi PhoP-promoter GFP reporter, fluorescence, at 50 µM, active compounds read high.
For the molecule `O=C(NNC(=O)c1nn(-c2ccc(F)cc2)ccc1=O)c1ccc(Cl)cc1`, the inhibition – broadly, the drop in the measured response relative to a control, in per cent – is 1.15%.
Turning to `CC1(CC(=O)N/N=C/c2cc3c(cc2Br)OCO3)OCCO1`, the inhibition is 5.58%.
To `CC1(CC(=O)N/N=C/c2cc(Br)c(O)cc2O)OCCO1` belongs -8.89%; to `CCN(C1CCCCC1)S(=O)(=O)c1c(C)n(C)c(=O)n(C)c1=O`, -2.91%; to `CCOC(=O)c1cnc2cc(F)c(F)cc2c1N1CCN(C)CC1`, -5.38%.
Regarding `CCOc1ccc(NC(=O)c2ccc(NC(=O)c3cn4c5c(c(N6CCN(C)CC6)c(F)cc5c3=O)OCC4C)cc2)cc1` (centres undefined), the inhibition is -0.94%.
Take `Cc1c(-n2cc(C(=O)O)c(=O)c3cc(F)c(N4CCCC4)c(F)c32)c(=O)n(-c2ccccc2)n1C`: the inhibition was -2.73%.
Next, `CCn1cc(C(=O)O)c(=O)c2cc(F)c(N/N=C/c3ccccc3)cc21`: -3.82%.
`Cc1cc(C)c(NC(=O)c2cn3c4c(c(N5CCN(C)CC5)c(F)cc4c2=O)OCC3C)c(C)c1` (centres undefined): the inhibition is 1.68%.
In the case of `CCOC(=O)C1CN(c2cc3c(cc2F)c(=O)c(C(=O)O)cn3CC)OC1C(=O)OCC` (centres undefined), the inhibition is -4.02%.
As for `O=C(Nc1cccc(F)c1)OC(CN1CCCCC1)C(F)(F)F` (centres undefined), the inhibition was 6.26%.
Take `CC1(C)Cc2c(cnn2-c2ccc(F)cc2)C(NC(=O)CN2CCCCC2=O)C1` (centres undefined): the inhibition is -4.07%.
With `CCCNC(=S)N1CCN(C)CC1`, the inhibition was -12.9%.
`CCOC(=O)c1ccc(Nc2nnc(C(C)(C)C)c(=O)[nH]2)cc1`: the inhibition is -2.27%.
Take `Cc1ccc(C(=O)CSc2nnc(C(C)C)n2C)cc1C`: the inhibition was -9.07%.
Take `O=C(c1ccc2nc(Cc3ccccc3F)oc2c1)N1CCCC1`: the inhibition was -15.9%.
Turning to `C/C(=N\OC(=O)c1c(-c2ccccc2Cl)noc1C)c1nccs1`, the inhibition is -7.14%.
For `COCCn1c(N)c(N(Cc2ccccc2)C(=O)c2oc3ccccc3c2C)c(=O)[nH]c1=O`, the inhibition is -2.04%.
For `CCOc1ccccc1N1CCN(C(=S)NCc2ccco2)CC1`, the inhibition is -6.16%.
For the molecule `CC(=O)c1cnc2nc(C(F)(F)F)nn2c1C`, the inhibition is -10.3%.
As for `CCCCCCCCn1c2c(c(=N)c3c1CCC3)CCCC2`, the inhibition was -5.2%.
On to `CCCn1c2c(c(=N)c3c1CCC3)CCC2`, for which the inhibition was -2.65%.
Regarding `CCCCn1c2c(c(=N)c3c1CCC3)CCC2`, the inhibition was -3.76%.
As for `CCCCCCn1c2c(c(=N)c3c1CCC3)CCC2`, the inhibition is 12%.
To `CC(NC(=O)CNC(=O)c1sc2ccccc2c1Cl)c1ccc(S(N)(=O)=O)cc1` (centres undefined) belongs 3.29%.
On to `CC1=CC(C)(C(Cl)Cl)C(C)=CC1=O` (centres undefined), for which the inhibition was -0.04%.
Turning to `Cc1cc(C)c(NC(=O)CSc2nnc(CNC(=O)c3c(F)cccc3Cl)o2)c(C)c1`, the inhibition is 1.72%.
For the molecule `CC(=O)C(C(C)=O)C1(O)C(=O)c2ccccc2C1=O`, the inhibition was -7.03%.
To `CC(=O)N(C)C1=C(O)c2ccccc2C(=O)C1=O` belongs -5.54%; to `COc1ccc(CC(=O)Nc2ccc(S(=O)(=O)Nc3ncccn3)cc2)cc1`, -0.86%; to `S=C(Nc1ccccc1)NC1CCN(Cc2ccccc2)CC1`, 2.12%.
Regarding `S=C(Nc1ccc(Cl)cc1)NC1CCN(Cc2ccccc2)CC1`, the inhibition was 1.82%.
As for `Cc1ccc(NC(=S)NC2CCN(Cc3ccccc3)CC2)cc1C`, the inhibition was 7.22%.
For `Fc1ccc(NC(=S)NC2CCN(Cc3ccccc3)CC2)cc1`, the inhibition is 17.7%.
On to `COc1ccc(CSc2nnc(Cc3sc(-c4ccccc4)nc3-c3ccccc3)o2)cc1`, for which the inhibition was 7.93%.
For the molecule `NS(=O)(=O)c1ccc(NC(=S)N2CCN(Cc3ccc4c(c3)OCO4)CC2)cc1`, the inhibition was 3.73%.
Regarding `CC1Oc2ccccc2N(CC(=O)Nc2ccccc2F)C1=O` (centres undefined), the inhibition is -6.46%.
As to `Cc1cn(C2OC(COC(=O)c3ccccc3)C(O)C2O)c(=O)[nH]c1=O` (centres undefined), the inhibition is -7.25%.
Regarding `COc1cc([N+](=O)[O-])ccc1NC(=O)CSc1nnc(C)c(C)n1`, the inhibition was 13.2%.
Take `CSc1ccc(/C=C/C(=O)NC(=O)c2ccccc2O)cc1`: the inhibition was 13.3%.
To `c1ccc2c(-c3cc(C4CCNCC4)[nH]n3)cccc2c1` belongs -4.64%.
For the molecule `Clc1ccc(-c2cc(C3CCNCC3)[nH]n2)cc1`, the inhibition is 13.5%.
`CCOc1cccc(-c2c(C(=O)N/N=C(\C)c3ccncc3)nnn2-c2nonc2N)c1`: the inhibition was 0%.
Turning to `COc1ccc(CN2CCNC(=O)C2CC(=O)N(C)Cc2ccon2)c(OC)c1` (centres undefined), the inhibition was -0.06%.
Take `CC1SC(c2ccc(F)cc2)N(CCc2ccccc2)C1=O` (centres undefined): the inhibition was 11.2%.
On to `O=C(COc1ccccc1Br)c1ccc(O)cc1O`, for which the inhibition is -2.5%.
For the molecule `N=c1c(C(=O)NCc2ccco2)cc2c(=O)n3ccccc3nc2n1CC1CCCO1` (centres undefined), the inhibition was -2.9%.
Next, `Cc1ccc(CNC(=O)c2cc3c(s2)CS(=O)(=O)C3)cc1`: -3.03%; `CSc1nc2ccc(Br)cc2[nH]1`: 2.46%; `Clc1cc2nc(-c3cccnc3Cl)[nH]c2cc1Cl`: -3.66%.
For the molecule `Cn1c(=O)oc2cc(S(=O)(=O)Nc3ccccc3O)ccc21`, the inhibition was -2.19%.
To `Cc1cc(OCCCN2CCCC2)ccc1Cl` belongs 1.13%; to `Clc1ccc(OCCN2CCCCC2)cc1Cl`, 15%.
On to `Cc1cc(OCCN2CCOCC2)ccc1Cl`, for which the inhibition is -0.55%.
As for `CN1CCN(CCOc2ccc(Cl)c(Cl)c2)CC1`, the inhibition is 8.06%.
To `CCCn1c2ccccc2c2nnc(SCC(=O)Nc3ncccn3)nc21` belongs 1.55%.
On to `CN(C)CCCn1c2c(c(SCC(=O)Nc3nccs3)nc1=O)CCC2`, for which the inhibition is -3.03%.
In the case of `O=C(Nc1cccc(Cl)c1)N1CCN(c2ncccn2)CC1`, the inhibition was 8.55%.
With `COc1ccc(CC(=O)NCC(=O)N/N=C/c2ccc(C)o2)cc1`, the inhibition is -9.36%.
`C=CCNC(=S)NCc1cccnc1`: the inhibition is -7.66%.
With `O=C(NNC(=O)C1CCCCC1)c1ccc(Br)cc1`, the inhibition is -2.98%.
On to `C/C(=N\NC(=O)c1ccc(Cl)c(Cl)c1)c1ccccn1`, for which the inhibition was 3.95%.
Consider `C/C(=N\NC(=O)c1ccccn1)c1ccc(Cl)cc1`, for which the inhibition is 0.75%.
Next, `C/C(=N\NC(=O)c1cc(Br)ccc1O)c1ccccn1`: 1.41%; `C/C(=N\NC(=O)c1ccc(F)cc1)c1ccccn1`: -3.7%; `COc1ccc(CCN2CC(C(=O)NCCc3ccccc3C)CCC2=O)cc1` (centres undefined): 0.24%.
In the case of `Oc1cccc(C=NCc2ccccc2)c1`, the inhibition was -11.2%.
Next, `Oc1cccc(/C=N/N=C/c2cccc(O)c2O)c1O`: 21.8%; `COc1cc(Br)cc(/C=N/NC(=O)Cc2ccccc2)c1O`: 5.08%; `O=C(Cc1ccccc1)N/N=C/c1cc(Br)cc(Br)c1O`: 6.54%.
Consider `Oc1c(Br)cc(Br)cc1/C=N/N1CCN(Cc2ccccc2)CC1`, for which the inhibition was -8.57%.
As to `Oc1c(C=NCc2ccc(F)cc2)[nH]c2ccc(Br)c(Cl)c12`, the inhibition is -22.5%.
Take `O/N=C/c1cc(Br)ccc1OCc1ccc(F)cc1`: the inhibition was 3.46%.
On to `CN(/N=C/c1cc(Br)cc(Br)c1O)c1ccccc1`, for which the inhibition is 2.46%.
Consider `CCN(CC)CC(C)CNC(=O)CC(C(=O)N1CCc2ccccc21)n1ccnc1` (centres undefined), for which the inhibition is -1.96%.
Consider `CC1(C)C2(C#N)C(N)=NC3(OCCO3)C12C#N` (centres undefined), for which the inhibition was 4.42%.
With `Cc1ccc(S(=O)(=O)N(C)c2ccc(N)cc2)cc1`, the inhibition is 8.98%.
Take `Cc1ccc2nc(SCc3nc4cc(Cl)ccc4c(=O)[nH]3)[nH]c2c1`: the inhibition was -3.53%.
As for `COc1cccc(C2C(=O)N(C3CCCCC3)CC(=O)N2Cc2ccc(F)cc2)c1` (centres undefined), the inhibition is -2.24%.
Turning to `CN1CCN(CCC=C2c3ccccc3Sc3ccc(S(=O)(=O)N(C)C)cc32)CC1`, the inhibition was -2.21%.
Next, `CN1CCN(CC/C=C2/c3ccccc3Sc3ccc(S(=O)(=O)N(C)C)cc32)CC1`: 3.38%.
Take `OCCN1CCN(CC/C=C2/c3ccccc3Sc3ccc(Cl)cc32)CC1`: the inhibition was 5.06%.
On to `CC[N+](C)(C)CC/C=C1/c2ccccc2Sc2ccc(Cl)cc21`, for which the inhibition is 5.02%.
Consider `OCCN1CCN(CC/C=C2/c3ccccc3Sc3ccc(C(F)(F)F)cc32)CC1`, for which the inhibition was -0.41%.
Consider `C[N+](C)(C)CC/C=C1/c2ccccc2CSc2ccccc21`, for which the inhibition is -7.79%.
Take `O=C1[C@@H]2Cc3c([nH]c4ccccc34)C(c3ccc(Cl)cc3)N2C(=O)CN1CCO` (some centres undefined): the inhibition was 3.36%.
For `CC(=O)NC(=S)Nc1ccccc1N1CCCCC1`, the inhibition was -7.09%.
Regarding `COc1ccc(-c2nnc(-c3ccccc3O)o2)cc1`, the inhibition was 3.32%.
Regarding `CCC(C(=O)N1CCCCCC1)n1nc(C)n2c(cc3occc32)c1=O` (centres undefined), the inhibition was -32.5%.
Regarding `CS(=O)(=O)N(CC(=O)Nc1ccccc1C(=O)NCc1ccco1)c1ccc2c(c1)OCCO2`, the inhibition is -8.68%.
For `Cc1c(C(=O)N2CCOCC2)sc2ncn(CC(=O)N3CCC(C)CC3)c(=O)c12`, the inhibition is 0.7%.
To `Clc1ccc(COC(Cn2ccnc2)c2ccc(Cl)cc2Cl)cc1` (centres undefined) belongs -0.54%.
For `Clc1ccc(COC(Cn2ccnc2)c2ccc(Cl)cc2Cl)c(Cl)c1` (centres undefined), the inhibition is -1.14% and 1.85%.
Next, `Cn1ccsc1=NC(=O)c1ccc(S(=O)(=O)C(F)F)cc1`: 2.31%.
As for `CCOc1ccccc1-c1nc(-c2ccc(NC(=O)Cc3ccccc3OC)cc2)no1`, the inhibition is 1.73% and -10.4%.
To `O=C(Cn1c[n+](CC(=O)c2ccc([N+](=O)[O-])cc2)cn1)c1ccc([N+](=O)[O-])cc1` belongs 7.72% and 18.6%; to `O=C(Cn1cc[n+](CC(=O)c2ccccc2)c1)c1ccccc1`, 18.8%.
For `O=C(C[n+]1ccn(-c2ccccc2)c1)c1ccc([N+](=O)[O-])cc1`, the inhibition is 4.4%.
In the case of `C[n+]1ccn(CC(=O)c2ccc(Cl)cc2)c1`, the inhibition was -7.58%.
